Assay outcomes from PubChem.
This is a sample that favours compounds with a hit; in the whole collection about 10% have one here.
HPGD inh – HPGD (human) dehydrogenase inhibition; Potency, µM, without a hit: at the top dose activity change, negative = inhibition, usual class: inhibitors; AID 894; purified HPGD, NADH fluorescence kinetic, PGE2 substrate; 4.3% of 150,000 active; active means well fitted inhibition curve with a large enough effect, not every such curve was filed as active; inconclusive means small, poorly fitted or top-dose-only effect, or another doubt; inactive means no such curve, though single readings can be large or run the other way; further: potency means the concentration at half of the fitted maximal effect
Target sequence (P15428 whole entry, looked up): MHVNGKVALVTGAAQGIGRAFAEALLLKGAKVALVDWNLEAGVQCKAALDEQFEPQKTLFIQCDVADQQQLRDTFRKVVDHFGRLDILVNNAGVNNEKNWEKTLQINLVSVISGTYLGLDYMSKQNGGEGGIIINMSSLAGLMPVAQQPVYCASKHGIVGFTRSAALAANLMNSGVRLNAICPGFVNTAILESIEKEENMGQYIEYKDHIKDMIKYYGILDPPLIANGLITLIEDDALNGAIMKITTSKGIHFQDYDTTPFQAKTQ
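NADH formation kinetics: reaction with 30 uM PGE2 and 1 mM NAD+ (final), 20 nM enzyme, Tris-HCl pH 8 with Tween 20, after 15 min compound preincubation at room temperature. Fluorescence change, last versus first of five reads.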
GLA spleen mod – alpha-galactosidase A (human) modulation; human spleen homogenate, 4MU-alpha-Gal fluorescence, 40 min; Potency, µM (titrated, usually from 80 µM), for the others: at the top dose activity change, negative = inhibition, most hits filed as inhibitors; 0.008% of 240,000 active;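 further: potency means the concentration at half of the fitted maximal effect; 0% = enzyme with vehicle and -100% = no enzyme basal signal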
Target sequence (P06280 32-429 limits assumed): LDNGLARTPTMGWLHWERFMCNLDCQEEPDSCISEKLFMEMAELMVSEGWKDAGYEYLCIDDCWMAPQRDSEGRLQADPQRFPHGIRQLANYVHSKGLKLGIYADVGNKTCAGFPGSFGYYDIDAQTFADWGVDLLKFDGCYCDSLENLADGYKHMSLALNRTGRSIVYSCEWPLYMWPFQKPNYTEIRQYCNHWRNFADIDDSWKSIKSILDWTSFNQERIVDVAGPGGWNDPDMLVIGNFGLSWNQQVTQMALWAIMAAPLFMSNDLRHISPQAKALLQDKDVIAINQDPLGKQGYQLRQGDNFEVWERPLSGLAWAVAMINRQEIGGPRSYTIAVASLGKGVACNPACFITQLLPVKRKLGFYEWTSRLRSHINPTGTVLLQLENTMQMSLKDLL
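Fluorogenic readout (Ex 365/Em 440 nm) of 4-methylumbelliferone released from 1 mM 4-MU-alpha-galactoside by spleen homogenate, 40 min at 37C, pH 5.0. Data normalized to no-enzyme and enzyme controls; Hill-equation AC50 from compound titrations.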
12-hLO inh – blocks human 12-lipoxygenase activity | 0.12% of 150,000 active | P18054 | purified 12-hLO, xylenol orange hydroperoxide absorbance | Potency, µM (titrated, usually from 57.1 µM), for inactives: at the highest dose activity change, negative = inhibition, actives largely listed as inhibitors | AID 1452; further: potency means the concentration at half of the fitted maximal effect; nearly all actives have a fitted effect of over 55% in size
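Purified human 12hLO (150 nM), preincubated 15 min with compound, then 40 uM arachidonic acid for 30 min, room temperature, Hepes pH 7.0 with 0.01% Triton X-100. Hydroperoxide detected by ferrous iron/xylenol orange; 573/405 nm absorbance ratio gives reaction progress.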
PNC inhibitor – inhibitors of perinucleolar compartment assembly | PC3M PTB-GFP, PNC prevalence imaging, 16 h; hits give low values | activity change (PNC), negative = inhibition, % at 10 µM | 3.1% of 140,000 active | AID 2417;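 active means readout at or below -70, meaning at least 70% loss of cells showing the perinucleolar compartment, a nuclear body marking cancer cells; inconclusive means readout between -30 and a set limit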;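 further: plate controls were DMSO wells for no effect and camptothecin positive control wells for full effect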
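Compounds are pinned in duplicate onto adhered PC3M cells stably expressing GFP-tagged PTB and incubated 16 h at 37 C. Cells are then fixed, nuclei stained with Hoechst, and PNC-positive cells counted.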
GLA inh pH 4.5 – blocks human alpha-galactosidase A at pH 4.5 | AID 1467 | purified enzyme, 4-MU-alpha-Gal fluorescence, pH 4.5 | activity change, negative = inhibition, % at 105 µM | P06280 | 230,000 tested, under 10 active;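 further: 0% = full activity with enzyme and -100% = basal without enzyme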
ALDH1A1 block – inhibitors of human aldehyde dehydrogenase 1A1 | P00352 | Purified ALDH1A1, NADH fluorescence, propionaldehyde substrate | Potency, µM (top dose mostly 75.3 µM), inactives show top-dose activity, negative = inhibition, usual class: inhibitors | 7.3% of 220,000 active; active means well fitted inhibition curve with a large enough effect, not every such curve was filed as active; inconclusive means small, poorly fitted or top-dose-only effect, or another doubt; inactive means no such curve, though single readings can be large or run the other way;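 further: potency means the concentration at half of the fitted maximal effect; plate controls were no enzyme wells and a reference inhibitor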
An asterisk follows results filed as active; ? = inconclusive; . = no result given; [ ] = remark or other dose. Unless noted, the call rests on the fitted dose curve; in most records, active means well fitted curve in the direction sought with a large enough effect; inconclusive means small, poorly fitted or top-dose-only effect, or another doubt; inactive means no such curve, though single readings can be large; an effect the other way counts as inactive or inconclusive. Unless noted, on the % scale 0 is the no-effect control and ±100 the full control effect.

SMILES | HPGD inh | GLA spleen mod | 12-hLO inh | PNC inhibitor | GLA inh pH 4.5 | ALDH1A1 block
NNC(=O)c1ccc2[nH]c3c(c2c1)CCCC3 | . | 0.5% | . | . | -2.4[21.1 µM] | 17.8µM*
NC(Cn1ccc(=O)c(O)c1)C(=O)O (stereo not drawn) | -6.1% | -3.1% | -3.3% | . | 2.4 | 8.4%
O=C(CC(=O)NC1CCCCC1)N/N=C/c1ccccc1F | . | 4.0% | . | . | 7.2 | 3.8%
CCN(c1ccccc1)c1nc(=O)c2cccnc2s1 | . | 1.7% | . | . | -2.4 | 20µM*
O=C(c1cccs1)[C@@H]1[C@@H]2C(=O)N(Cc3ccc4c(c3)OCO4)C(=O)[C@@H]2C2c3ccccc3C=CN21 (stereo partly drawn) | ? | 1.9% | -13.7% | 8.4 | -10.7 | 14.1µM*
O=C1NC(=Nc2ccccc2)S/C1=C/c1cccs1 | . | 3.7% | . | . | -8.1 | 4.9%
CCCCC(=O)NC(=S)Nc1c(C)cc(Br)cc1C | ? | -1.2% | -17.2% | 33.2 | -4.7 | 11.2µM*
CCOc1ccc(Oc2c(/C=N/NC(N)=O)c(C)nn2-c2ccccc2)cc1 | -8.1% | 2.4% | -10.0% | 23.9 | 0.8 | 31.6µM*
COC(=O)N1CCC[C@@]2(CCN(C(=O)Nc3ccccc3)C2)C1 | -10.6% | -2.5% | -0.8% | . | . | -2.1%
CCc1ccc(C(=O)NNc2ccc(C)c(Cl)c2)cc1 | . | 1.3% | . | . | 0.4 | .
COc1ccc(CCNC(=O)c2csc3c2CCCC3)cc1 | . | -9.9% | . | . | -7.1 | 0.794µM*
N#Cc1cc(N)ccc1-n1cccc1 | . | 7.3% | . | . | 6.1 | 2.8%
O=C(CCSCc1ccccc1Cl)NC1CCCCC1 | . | -0.6% | . | . | -3.0 | 3.9%
CCC(C)Nc1nc(Cl)nc(N(C#N)CN2C(=O)c3ccccc3S2(=O)=O)n1 (stereo not drawn) | . | 8.1% | . | . | -5.7 | 12.6µM*
COc1ccc(Cl)cc1N(CC(=O)Nc1ccc2c(c1)OCO2)S(C)(=O)=O | -1.5% | 7.8% | -2.0% | 9.7 | -2.2 | 9.2%
Cn1c(CCN2CCCCC2)nc2cc([N+](=O)[O-])ccc21 | -27.2% | 5.9% | -16.4% | ? | 3.3 | ?
O=C1CCCN1CCC1CCN(C2CC(=O)N(c3ccc(Cl)cc3)C2=O)CC1 (stereo not drawn) | -7.0% | 2.6% | -23.8% | -0.4 | 9.2 | 20µM*
Cc1ccc2nc(NC(=O)CN(C)S(=O)(=O)c3cccc4nsnc34)sc2c1 | -0.5% | -6.3% | -2.1% | -122.4* | 0.9 | 3.1%
Cc1nnc(SCC(=O)Nc2ccc(N3CCOCC3)cc2)n1-c1ccccc1 | 5.5% | -5.1% | -2.9% | 4.1 | 6.9 | -5.9%
Cc1noc(C)c1-c1nc(N2CCOCC2)c2ccccc2n1 | 25.1µM* | 6.9% | -9.5% | . | -2.9 | ?
N#CC(c1ccccc1)c1ccc2c(C(F)(F)F)cc(C(F)(F)F)nc2n1 (stereo not drawn) | -10.7% | 3.5% | 3.0% | 7.3 | -0.1 | 22.4µM*
COCC(=O)N1CCC[C@@]2(CCN(C(=O)Nc3ccc(OC)cc3)C2)C1 | -5.6% | -6.8% | 0.0% | . | . | 1.0%
O=C1NCCC/C1=N/Nc1ccc(F)cc1 | . | -0.8% | . | . | -4.6 | 12.6µM*
CS(=O)(=O)N1N=C(c2cccs2)CC1c1ccccc1 (stereo not drawn) | . | -3.4% | . | . | -0.1 | .
COCCn1c(=O)c(-c2ccc(OC)cc2)nc2cnc(OCc3ccccc3)nc21 | . | -2.6% | . | . | . | ?
SMILES | HPGD inh | GLA spleen mod | 12-hLO inh | PNC inhibitor | GLA inh pH 4.5 | ALDH1A1 block
COc1ccc(-n2nc(C(=O)Nc3nc4ccc(OC)cc4s3)c3ccccc3c2=O)c(OC)c1 | -6.1% | 7.3% | 1.0% | 38.7 | 1.9 | 20µM*
COc1ccc(C(=O)C(c2ccccc2)N2CCOCC2)cc1 (stereo not drawn) | -12.5% | -10.5% | -5.6% | 4.9 | -5.3 | -12.6%
CCCCCCCCCCCCCCCCCC(=O)NC[C@@H](COP(=O)([O-])OCC[N+](C)(C)C)OCC | . | . | 23.1% | . | . | .
CCOC(=O)/C(C#N)=C1/CCCCCN1C | -7.1% | -12.6% | -2.7% | 8.6 | 4.0 | -3.0%
CCOc1cc(/C=N/NC(=O)c2cccnc2)ccc1OCC(=O)N1CCOCC1 | -5.8% | 4.3% | -4.4% | -23.8 | -10.2 | 3.4%
CCCN1C(=O)/C(=C/c2cc(C)n(C)c2C)SC1=Nc1ccc(OC)cc1 | -17.2% | -4.9% | -19.6% | 10.7 | -6.2 | 2µM*
Cc1ccc(C)c(S(=O)(=O)N2CC(=O)N(CCc3ccccc3)C(=O)C2)c1 | -18.2% | -1.4% | 0.4% | -9.3 | -0.3 | ?
COc1ccc(C2=NN(C(N)=S)C(c3ccco3)C2)cc1 (stereo not drawn) | . | -2.9% | . | . | -9.2 | 17.8µM*
COc1ccc(NC(=O)c2ccc(-c3ccc(-c4noc(C)n4)cc3C)cc2)cc1OCCN(C)C | ? | -6.2% | 3.5% | . | 4.8 | -6.6%
CCCn1nnnc1NC(=O)c1cc(Cl)ccc1Cl | -14.6% | -10.3% | 0.9% | 28.6 | -0.6 | ?
COc1ccc(C(=O)c2sc3nc(C)cc(-c4cccs4)c3c2N)cc1 | -20.7% | 5.2% | -8.2% | ? | 1.8 | -12.0%
CCCOc1ccc(NC(=O)C2CC(=O)N(C)C(=Nc3cccc(OC)c3)S2)cc1 (stereo not drawn) | . | -8.2% | . | . | 2.9 | 10.5%
O=P(c1ccccc1)(c1ccccc1)c1nc(-c2ccccc2)oc1N1CCOCC1 | . | 1.6% | . | . | 0.2 | .
COCC(=O)Oc1c(S(=O)(=O)c2ccc(C)cc2)c(C)nn1-c1ccccc1 | -23.0% | 18.7% | -2.6% | 9.1 | 7.6 | -10.0%
O=C(NC1CC1)C1CCN(c2ccc(S(=O)(=O)N3CCOCC3)cc2Cl)CC1 | 25.1µM* | 5.5% | 5.2% | -2.3 | -5.1 | 6.6%
C=CCOC(=O)NC(c1ccc(F)c(F)c1)S(=O)(=O)c1ccc(Cl)cc1 (stereo not drawn) | -5.6% | 11.9% | . | . | -2.0 | 5.4%
CC(C)(O)C1CC[C@@]2(C)C3CCC4[C@@]5(C)CCCC(C)(C)C5C(O)C[C@]4(C)[C@]3(C)CC[C@@H]12 (stereo partly drawn) | -6.4% | 4.7% | -0.8% | . | 1.4 | -3.7%
CC1=C(C)NC(=S)SC1 | ? | 8.9% | -5.8% | 45.6 | 8.5 | 22.4µM*
COC(=O)c1cccc(N2CCCC2=O)c1 | . | 5.1% | . | . | 5.2 | .
